Screening results from PubChem BioAssay.
An excerpt weighted towards active compounds, which were near 2.9% of everything screened.
SNCA expr inhib: reduces expression of the alpha-synuclein gene | HEK-293 SNCA-luciferase knock-in, luminescence, 24 h | Potency, µM (series often up to 57.2 µM), usual class: inhibitors | 140,000 compounds, 0.17% hits; also: nearly all actives have a fitted effect of over 45% in size
KDM5B inhibitor: KDM5B demethylase inhibition; Q9UGL1; KDM5B demethylase, FDH-coupled NADH fluorescence (FDH is formaldehyde dehydrogenase); Potency, µM (top dose mostly 57.7 µM), hits mostly inhibitors; 220,000 compounds, 2.6% hits; AID 1347165; also: nearly all actives have a fitted effect of over 70% in size
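Measured: NADH fluorescence change, 30 min, RT. System: KDM5BΔAP 200 nM final, H3K4me3 peptide, α-KG, Fe(II), ascorbate, NAD⁺ plus FDH, pH 7.5 HEPES. Compounds: titrated, 10 min pre-incubation with enzyme.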
SNCA viab count: counter-screen for SNCA expression inhibitors: cell viability; Potency, µM (doses to about 57.1 µM), hits mostly cytotoxic; HEK-293-SNCA-luc viability, GF-AFC fluorescence, 24 h; AID 1671193; 150,000 compounds, 0.12% hits; also: nearly all actives have a fitted effect of over 30% in size
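HEK-293-SNCA-luc cells (1500/well) plated 24 h, then exposed 24 h to a dilution series; GF-AFC added 30 min at 37C, fluorescence 405/540 nm; normalised to medium-only and DMSO wells, Hill fit.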
IP6K1 inh: inhibitors of human IP6K1; 140,000 compounds, 0.81% hits; activity change, % (series mostly up to about 58 µM); IP6K1 kinase, ADP-Glo luminescence, 2 h; stronger effect = lower value; Q92551; in the data active = activity change below about -25%
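ADP-Glo luminescence measures ADP made by human IP6K1 during a 2 h RT reaction with ATP/IP6 (mix at 1.3 mM/130 uM); top library doses 57.5 and 19.1 uM final.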
Hits are given with their value; [ ] = dose if it differs, or a comment. Unless noted, calls follow the shape of the dose curve; as a rule, active = well fitted curve in the direction sought with a large enough effect; inconclusive = small, poorly fitted or top-dose-only effect, or another doubt; inactive = no such curve, though single readings can be large; an effect the other way counts as inactive or inconclusive.

What do the screens show for `CCOC(=O)c1ccc(N2C(=O)c3n[nH]c(-c4ccco4)c3C2c2ccc(OCC)cc2)cc1` (stereo not drawn)?
SNCA expr inhib: 20µM; KDM5B inhibitor: inconclusive; SNCA viab count: inconclusive; IP6K1 inh: inactive

How did C#CCNC(=O)c1nc(-c2cccnc2)c2cnccn12 do in these assays?
SNCA expr inhib: inactive; KDM5B inhibitor: inactive; SNCA viab count: inactive; IP6K1 inh: inactive

What do the screens show for `CC(=O)NC1(C)CCN(Cc2cnc(-c3ccccc3OCc3ccccc3)s2)CC1`?
SNCA expr inhib: inactive; KDM5B inhibitor: 40µM; SNCA viab count: inactive; IP6K1 inh: inactive

What do the screens show for `Cc1ccc2[nH]c(=O)c(CCC(=O)N3CCCCC3)cc2c1`?
SNCA expr inhib: inactive; KDM5B inhibitor: 28µM; SNCA viab count: inactive; IP6K1 inh: inactive

What do the screens show for `CC(=O)Nc1cccc(-c2nccc3c(=O)cc(-c4ccncc4)oc23)c1`?
SNCA expr inhib: inactive; KDM5B inhibitor: inconclusive; SNCA viab count: inactive; IP6K1 inh: inactive

What do the screens show for `Cc1cccc(C)c1-c1nc(C(=O)NC2CC2)n2ccccc12`?
SNCA expr inhib: inactive; KDM5B inhibitor: 100µM; SNCA viab count: inactive; IP6K1 inh: inactive

Results for N#Cc1cccc(-c2cn3c(n2)N(C(=O)c2ccco2)CCC3)c1 ?
SNCA expr inhib: inactive; KDM5B inhibitor: 25µM; SNCA viab count: inactive; IP6K1 inh: inactive

How did O=C(NC1CCOCC1)c1ccc2c(c1)C1(CCN(CC3CC3)C1)CN2Cc1ccccc1 (stereo not drawn) do in these assays?
SNCA expr inhib: inactive; KDM5B inhibitor: 28µM; SNCA viab count: inactive; IP6K1 inh: inactive

Results for COC(=O)CCNC(=O)C(C)(C)c1ccccc1 ?
KDM5B inhibitor: inactive

Results for COc1cc(C2CC(=O)Nc3c(-c4ccc(C)cc4)csc32)ccc1OCC(N)=O (stereo not drawn) ?
KDM5B inhibitor: inactive

What do the screens show for `Cc1noc(-c2ccc3c(c2)OCO3)c1C(=O)NCc1cc(F)cc(F)c1`?
SNCA expr inhib: inactive; KDM5B inhibitor: 28µM; SNCA viab count: inactive; IP6K1 inh: inactive

Results for Cc1cnc(CC2CCCN(C(=O)Cc3cccc(F)c3)C2)n1C(C)C (stereo not drawn) ?
SNCA expr inhib: inactive; SNCA viab count: inactive; IP6K1 inh: inactive

How did Cc1ccc(N2CC(c3noc(-c4ccc5c(c4)OCO5)n3)CC2=O)cc1 (stereo not drawn) do in these assays?
SNCA expr inhib: inactive; KDM5B inhibitor: 32µM; SNCA viab count: inactive; IP6K1 inh: inactive

Results for Cc1ccc(CN2CCN(c3nc(C)ccc3C#N)CC2CCO)cc1 (stereo not drawn) ?
SNCA expr inhib: inactive; KDM5B inhibitor: 18µM; SNCA viab count: inactive; IP6K1 inh: inactive

How did CNC(=O)CCc1ccc2c(c1)CN(C(C)=O)CCO2 do in these assays?
SNCA expr inhib: inactive; KDM5B inhibitor: inactive; SNCA viab count: inactive[12.5 µM]; IP6K1 inh: inactive

What do the screens show for `C#CCNC(=O)c1nc(-c2c(C)cccc2C)c2ccccn12`?
SNCA expr inhib: inactive; KDM5B inhibitor: 40µM; SNCA viab count: inactive; IP6K1 inh: inactive

Results for CC(=O)Nc1cc(C(=O)NCc2ccccc2C)c2ccc(C)nc2c1 ?
SNCA expr inhib: inactive; KDM5B inhibitor: 25µM; SNCA viab count: inactive; IP6K1 inh: inactive

Results for OCC1CCCCN1CCNc1nccc(-c2cccnc2)n1 (stereo not drawn) ?
SNCA expr inhib: inactive; KDM5B inhibitor: 25µM; SNCA viab count: inactive; IP6K1 inh: inactive

What do the screens show for `COc1cccc(CN2CCCCCNC(=O)[C@@H]3CCC[C@@H]32)c1`?
SNCA expr inhib: inactive; KDM5B inhibitor: 20µM; SNCA viab count: inactive; IP6K1 inh: inactive

Results for COC(=O)c1sccc1NC(=O)CC1(C(=O)O)CCCCCC1 ?
KDM5B inhibitor: inactive

Results for COc1ccc(NC(=O)c2ccnc(-c3nnc4ccc(Nc5ccccc5)nn34)c2)cn1 ?
SNCA expr inhib: inactive; KDM5B inhibitor: 32µM; SNCA viab count: inactive; IP6K1 inh: inactive

How did O=C(Nc1cc(-c2cccnc2)nn1-c1ccccc1)c1cccc(Br)c1 do in these assays?
SNCA expr inhib: inactive; SNCA viab count: inactive; IP6K1 inh: inactive

How did COC(=O)N1CCN(c2nc3ncccc3o2)CC1 do in these assays?
SNCA expr inhib: inactive; KDM5B inhibitor: inconclusive; SNCA viab count: inactive; IP6K1 inh: inactive

How did COc1ccc(-c2ccnc(-c3nnc(C)n3C(C)C)c2)cc1OC do in these assays?
SNCA expr inhib: inactive; KDM5B inhibitor: 35µM; SNCA viab count: inactive; IP6K1 inh: inactive

How did O=C(C1CCCN(C2CCN(c3ncccn3)CC2)C1)N1CCOCC1 (stereo not drawn) do in these assays?
SNCA expr inhib: inactive; KDM5B inhibitor: 20µM; SNCA viab count: inactive; IP6K1 inh: inactive

What do the screens show for `CCc1ccc(N2CC(c3noc(-c4nccc5ccccc45)n3)CC2=O)cc1` (stereo not drawn)?
SNCA expr inhib: inactive; KDM5B inhibitor: 32µM; SNCA viab count: inactive; IP6K1 inh: inactive

What do the screens show for `Cn1cncc1CNC(=O)c1cc(-c2ccc(F)cc2)cc2ncn(C)c12`?
SNCA expr inhib: inactive; KDM5B inhibitor: 28µM; SNCA viab count: inactive; IP6K1 inh: inactive

How did O=C1Cc2cc(-c3csc(Nc4ccccc4)n3)ccc2N1 do in these assays?
KDM5B inhibitor: inactive

What do the screens show for `CN(C(=O)C(=O)Nc1ccc2nc3n(c(=O)c2c1)CCCCC3)c1cccc(C(F)(F)F)c1`?
SNCA expr inhib: inactive; KDM5B inhibitor: inactive; SNCA viab count: inactive; IP6K1 inh: inactive

How did CC(C)(C)OC(=O)N1CCN(C(C(=O)O)c2c[nH]c3ccc(Cl)cc23)CC1 (stereo not drawn) do in these assays?
KDM5B inhibitor: inactive

Results for N#CC1CCN(C(=O)C2CCCN(c3nc4ncccc4o3)C2)CC1 (stereo not drawn) ?
SNCA expr inhib: inactive; KDM5B inhibitor: 32µM; SNCA viab count: inactive; IP6K1 inh: inactive

What do the screens show for `C[C@@H]1CN(C(=O)c2ccnc(-c3nnc4ccc(Nc5ccccc5)nn34)c2)C[C@H](C)O1`?
SNCA expr inhib: inactive; KDM5B inhibitor: inactive; SNCA viab count: inactive; IP6K1 inh: inactive

Results for O=C(Nc1ccccc1)c1nc2c(o1)CCN(Cc1ccc(F)cc1)CC2 ?
SNCA expr inhib: inactive; KDM5B inhibitor: inconclusive; SNCA viab count: inactive; IP6K1 inh: inactive

What do the screens show for `Cc1ccc(C(CC(=O)N2CCCCC2)c2cn(C)c3ccccc23)cc1` (stereo not drawn)?
SNCA expr inhib: inactive; KDM5B inhibitor: inconclusive; SNCA viab count: inactive; IP6K1 inh: inactive

What do the screens show for `C[C@H](NC(=O)C1CC(=O)N(c2ccc(F)cc2)C1)C(=O)N[C@@H](Cc1ccccc1)C(=O)O` (stereo partly drawn)?
KDM5B inhibitor: inactive
